Measured values taken from PubChem BioAssay (Tox21).
Results filed as inconclusive are left out. Calls of active or inactive are those of the source. Unless noted, calls follow the shape of the dose curve; as a rule, active = well fitted curve in the direction sought with a large enough effect in the repeat runs; inconclusive = weak or mixed curves; inactive = no such curve, though single readings can be large; an effect the other way counts as inactive or inconclusive.

Tests used:
[1] = qHTS assay to identify small molecule agonists of the estrogen receptor alpha (ER-alpha) signaling pathway in the presence of an antagonist - cell viability counter screen (AID 1259386); also: series mostly up to about 92 µM; nearly all actives have a fitted effect of over 30% in size
Summary of the method: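 Compounds tested at 15 concentrations for 22 h at 37C alongside 10.0nM (final) ICI-182,780 antagonist, in VM7Luc4E2 cells grown in phenol red-free, charcoal-stripped medium. Viability read by CellTiter-Fluor fluorescence after 1 h reagent incubation.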

[2] = molecular target: Progesterone receptor (Homo sapiens) (UniProt P06401); assay: qHTS assay to identify small molecule antagonists of the progesterone receptor (PR) signaling pathway (AID 1346795; active = well fitted inhibition curve with a large enough effect in the signal ratio in the repeat runs, not every such curve was filed as active; the % refers to the signal ratio)
Sequence of Progesterone receptor (Homo sapiens) (P06401 whole entry, looked up): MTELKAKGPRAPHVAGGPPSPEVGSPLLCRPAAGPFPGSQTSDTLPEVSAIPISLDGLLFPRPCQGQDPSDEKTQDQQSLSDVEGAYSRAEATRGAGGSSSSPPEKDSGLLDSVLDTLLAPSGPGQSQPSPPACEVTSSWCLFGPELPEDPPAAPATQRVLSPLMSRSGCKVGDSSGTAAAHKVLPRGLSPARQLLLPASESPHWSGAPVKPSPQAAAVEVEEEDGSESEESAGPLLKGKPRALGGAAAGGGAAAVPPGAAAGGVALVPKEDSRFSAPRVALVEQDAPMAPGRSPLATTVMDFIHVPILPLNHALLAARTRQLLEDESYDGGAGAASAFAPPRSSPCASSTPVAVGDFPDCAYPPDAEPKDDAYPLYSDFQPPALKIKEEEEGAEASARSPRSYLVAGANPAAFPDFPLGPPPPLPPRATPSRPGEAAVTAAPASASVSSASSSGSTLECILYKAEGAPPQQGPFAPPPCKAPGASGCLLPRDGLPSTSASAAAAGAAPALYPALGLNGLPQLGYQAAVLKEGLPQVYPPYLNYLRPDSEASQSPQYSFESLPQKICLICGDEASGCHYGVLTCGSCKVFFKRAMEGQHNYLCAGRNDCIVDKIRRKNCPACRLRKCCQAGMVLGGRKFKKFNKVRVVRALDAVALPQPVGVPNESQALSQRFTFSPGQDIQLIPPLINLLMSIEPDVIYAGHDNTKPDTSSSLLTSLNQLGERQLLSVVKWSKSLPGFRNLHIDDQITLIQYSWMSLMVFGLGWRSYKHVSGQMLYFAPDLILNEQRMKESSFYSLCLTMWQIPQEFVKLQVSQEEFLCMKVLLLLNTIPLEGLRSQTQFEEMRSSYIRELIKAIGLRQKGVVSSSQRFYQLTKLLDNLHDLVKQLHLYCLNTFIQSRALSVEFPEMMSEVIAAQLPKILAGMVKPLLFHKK
Summary of the method: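 Inhibition of R5020-induced (1 nM final) beta-lactamase reporter signal in PR-UAS-bla HEK293T cells was scored by FRET fluorescence after overnight (16 hr) compound treatment.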

[3] = qHTS assay to identify small molecule antagonists of the progesterone receptor (PR) signaling pathway - cell viability counter screen (AID 1346798); also: series mostly up to about 92 µM; nearly all actives have a fitted effect of over 50% in size
Summary of the method: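 ATP content as viability readout: CellTiter-Glo luminescence, 30 min room temperature, in PR-UAS-bla HEK293T cells after 16 hr compound/R5020 treatment at 37C and 5% CO2.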

[4] = qHTS assay to identify small molecule agonists of the progesterone receptor (PR) signaling pathway - cell viability counter screen (AID 1346799; calls by dose curve; also: nearly all actives have a fitted effect of over 45% in size)
Summary of the method: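 Cytotoxicity in PR-bla HEK293T cells: 16 h compound, 37C; CellTiter-Glo added post-FRET read; luminescence after 30 min RT.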

[5] = qHTS assay to identify small molecule antagonists of the TGF-beta/Smad signaling pathway - cell viability counter screen (AID 1346824); also: nearly all actives have a fitted effect of over 50% in size
Summary of the method: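 SBE-bla HEK 293T cells, incubated overnight, then compound plus 0.25 ng/mL TGF-beta1 (stock added) for 5 hr at 37 C. Viability was read in the same wells by CellTiter-Glo luminescence after 30 min at room temperature.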

[6] = qHTS assay to identify small molecule agonists of the TGF-beta/Smad signaling pathway - cell viability counter screen (AID 1346829); also: top concentration of the series differs between compounds; nearly all actives have a fitted effect of over 45% in size
Summary of the method: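 HEK 293T SBE-bla line, 5 hr compound exposure at 37 C, multiplexed CellTiter-Glo viability read by luminescence.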

[7] = qHTS assay to identify small molecule agonists of the TGF-beta/Smad signaling pathway (AID 1346859; active = well fitted activation curve with a large enough effect in the signal ratio in the repeat runs, not every such curve was filed as active; the % refers to the signal ratio; also: series mostly up to about 77 µM)
Summary of the method: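 Stable Smad binding element-beta-lactamase HEK 293T cells; 5 hr compound exposure at 37 C under 5% CO2; 2 hr room-temperature substrate step; fluorescence excited at 405 nm, collected at 460 nm and 530 nm.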

[8] = molecular target: Thyrotropin-releasing hormone receptor (Homo sapiens) (UniProt P34981); assay: qHTS assay to identify small molecule antagonists of the thyrotropin-releasing hormone receptor (TRHR) signaling pathway (AID 1346877; active = well fitted inhibition curve with a large enough effect in the repeat runs, not every such curve was filed as active; also: series mostly up to about 51 µM)
Sequence of Thyrotropin-releasing hormone receptor (Homo sapiens) (P34981 whole entry, looked up): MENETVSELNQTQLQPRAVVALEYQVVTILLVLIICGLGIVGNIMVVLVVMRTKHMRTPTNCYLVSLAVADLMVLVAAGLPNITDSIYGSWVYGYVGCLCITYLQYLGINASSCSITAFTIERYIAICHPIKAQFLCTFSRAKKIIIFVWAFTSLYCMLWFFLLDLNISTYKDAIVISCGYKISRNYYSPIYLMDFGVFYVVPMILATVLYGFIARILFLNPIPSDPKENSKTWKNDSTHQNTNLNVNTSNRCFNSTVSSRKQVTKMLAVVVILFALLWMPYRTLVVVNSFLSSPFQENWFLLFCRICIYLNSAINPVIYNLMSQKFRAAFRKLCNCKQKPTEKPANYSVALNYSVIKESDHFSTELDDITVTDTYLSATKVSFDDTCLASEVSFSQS
Summary of the method: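 Antagonist mode: after a 5 min room-temperature compound exposure, cells were stimulated with 1 nM (final) TRH. Dye-loaded TRHR-HEK293 cells were used, and calcium-dependent fluorescence was followed for 3 min, with 15-point titrations run in triplicate.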

[9] = molecular target: Thyrotropin-releasing hormone receptor (Homo sapiens) (UniProt P34981); assay: qHTS assay to identify small molecule agonists of the thyrotropin-releasing hormone receptor (TRHR) signaling pathway (AID 1346891; calls by dose curve;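 also: HEK293 cells expressing TRHR with calcium dye readout; series mostly up to about 58 µM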)
Summary of the method: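 In 1536-format, 1500 TRHR-Hek293 cells per well grew 18 h, took up calcium dye for 2 h at 37 °C, received compound, and were read kinetically; 15-point titrations, triplicates.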

[10] = Human pregnane X receptor (PXR) small molecule agonists, qHTS cell viability counter screen (AID 1346977); also: nearly all actives have a fitted effect of over 50% in size
Summary of the method: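 Readout is CellTiter-Fluor fluorescence from PXR-Luc HepG2 cells. Plated cells rested 5hr, then were treated with compounds for 24hr at 37C and 5% CO2, with reagent present during the last hour.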

[11] = Caspase-3/7 induction in HepG2 cells by small molecules, qHTS assay (AID 1346978); also: nearly all actives have a fitted effect of over 15% in size
Summary of the method: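 Wild-type HepG2 cells, 2,000/well, settled 5 hr at 37 C and 5% CO2, then compound-treated for 17 hr; caspase-3/7 activity read by luminescent Caspase-Glo 3/7 after 30 min at room temperature.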

[12] = Caspase-3/7 induction in CHO-K1 cells by small molecules, qHTS cell viability counter screen (AID 1346979); also: nearly all actives have a fitted effect of over 35% in size
Summary of the method: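 To flag cytotoxic compounds, treated CHO-K1 wild-type cells were given CellTiter-Fluor at 16hr and read fluorescently after 1hr at 37C; the caspase-3/7 luminescence was measured in these same wells.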

[13] = Caspase-3/7 induction in CHO-K1 cells by small molecules, qHTS assay (AID 1346980); also: nearly all actives have a fitted effect of over 15% in size
Summary of the method: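 Wild-type CHO-K1 cells exposed to compounds for 17hr at 37 C, 5% CO2. Caspase-3/7 activity then measured by Caspase-Glo 3/7 luminescence after 30min at room temperature.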

[14] = Caspase-3/7 induction in HepG2 cells by small molecules, qHTS cell viability counter screen (AID 1346981); also: series mostly up to about 92 µM; nearly all actives have a fitted effect of over 30% in size
Summary of the method: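 CellTiter-Fluor fluorescence measured viability in the same wells used for Caspase-Glo 3/7. HepG2 (wild type) at 2,000 cells/well were pre-incubated 5 hr, dosed, and given reagent at 16 hr, with 1 hr further at 37C.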

[15] = molecular target: Nuclear receptor subfamily 1 group I member 2 (Homo sapiens) (UniProt O75469); assay: Human pregnane X receptor (PXR) small molecule agonists, qHTS assay (AID 1346982); also: nearly all actives have a fitted effect of over 35% in size
Sequence of Nuclear receptor subfamily 1 group I member 2 (Homo sapiens) (O75469 whole entry, looked up): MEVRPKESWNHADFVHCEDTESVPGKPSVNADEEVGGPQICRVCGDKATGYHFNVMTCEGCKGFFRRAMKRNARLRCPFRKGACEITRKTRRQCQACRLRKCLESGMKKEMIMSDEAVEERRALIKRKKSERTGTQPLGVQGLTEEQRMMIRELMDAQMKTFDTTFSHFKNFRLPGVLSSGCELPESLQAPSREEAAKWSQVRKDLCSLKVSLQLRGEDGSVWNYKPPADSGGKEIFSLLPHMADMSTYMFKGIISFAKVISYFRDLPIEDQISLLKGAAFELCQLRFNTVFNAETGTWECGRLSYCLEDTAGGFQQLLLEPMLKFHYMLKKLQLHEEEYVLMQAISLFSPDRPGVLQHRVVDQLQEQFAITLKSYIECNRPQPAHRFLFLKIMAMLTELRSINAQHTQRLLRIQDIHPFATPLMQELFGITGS
Summary of the method: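 Agonist mode: luminescence from ONE-Glo after 24 h compound exposure at 37C in HepG2 cells carrying hPXR-responsive CYP3A4 luciferase, plated in charcoal-stripped serum medium 5 h beforehand.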

[16] = molecular target: Progesterone receptor (Homo sapiens) (UniProt P06401); assay: qHTS assay to identify small molecule agonists of the progesterone receptor (PR) signaling pathway (AID 1346784; calls by dose curve; also: nearly all actives have a fitted effect of over 30% in size)
Summary of the method: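 Using charcoal-stripped serum (2%) to limit endogenous steroids, PR-UAS-bla HEK 293T cells received compounds for 16 hr at 37C after 6 hr plating; beta-lactamase FRET fluorescence was recorded following 2 hr substrate loading at room temperature.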

[17] = molecular target: Nuclear receptor subfamily 1 group I member 2 (Homo sapiens) (UniProt O75469); assay: CYP3A4 induction through human pregnane X receptor (PXR) by small molecules, qHTS assay (AID 1346984); also: nearly all actives have a fitted effect of over 40% in size; also: potency is read from the fitted curve at half-maximal effect
Summary of the method: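 Read-out is luminescence after One-Glo addition, following a 3 hr, 37C incubation with Luciferin-IPA CYP3A4 substrate (3uM final). Before that, compounds were on DPX-2 cells (HepG2 co-transfected with PXR element plus CYP3A4-promoter luciferase) for 24 hr at 37C.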

[18] = molecular target: Nuclear receptor subfamily 1 group I member 2 (Homo sapiens) (UniProt O75469); assay: Human pregnane X receptor (PXR) activation by small molecules, qHTS assay (AID 1346985); also: nearly all actives have a fitted effect of over 40% in size; also: potency is read from the fitted curve at half-maximal effect
Summary of the method: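 DPX-2 cells (HepG2 co-transfected with a PXR response element and a CYP3A4-promoter luciferase construct) were seeded at 2,000 per well, rested 5 hr at 37C, then exposed to DMSO-dissolved compounds for 24 hr. Activation was read as luciferase luminescence.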

[19] = molecular target: Nuclear receptor subfamily 1 group I member 2 (Rattus norvegicus) (UniProt Q9R1A7); assay: Rat pregnane X receptor (rPXR) activation by small molecules, qHTS assay (AID 1346983); conditions: rPXR luciferase reporter cells, One-Glo luminescence, 24 h; stronger effect = higher value; also: nearly all actives have a fitted effect of over 20% in size
Sequence of Nuclear receptor subfamily 1 group I member 2 (Rattus norvegicus) (Q9R1A7 whole entry, looked up): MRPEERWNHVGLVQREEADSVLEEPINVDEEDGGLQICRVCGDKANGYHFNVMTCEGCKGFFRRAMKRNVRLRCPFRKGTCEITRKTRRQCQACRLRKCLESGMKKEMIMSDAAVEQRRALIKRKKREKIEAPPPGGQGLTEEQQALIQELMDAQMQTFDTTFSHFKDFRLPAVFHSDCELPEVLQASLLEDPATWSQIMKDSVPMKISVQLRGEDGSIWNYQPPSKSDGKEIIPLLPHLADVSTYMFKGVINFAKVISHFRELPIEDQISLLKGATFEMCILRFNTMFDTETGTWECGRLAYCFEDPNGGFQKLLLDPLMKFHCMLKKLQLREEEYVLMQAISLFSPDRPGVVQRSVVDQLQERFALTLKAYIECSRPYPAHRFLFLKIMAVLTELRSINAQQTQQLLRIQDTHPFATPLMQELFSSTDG
Summary of the method: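 Cell-based rPXR activation assay: rPXR cells, 2,000 per well, rested 5hr at 37 C, then exposed to compounds in DMSO for 24 hr at 37 C. Luciferase activity read by One-Glo luminescence after 30 min at room temperature.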
% is scaled to controls: 0 for no effect and ±100 for the full control effect.

Cc1nc2c([nH]1)c(=O)n(C)c(=O)n2Cc1ccco1
inactive: Potency [1] | Potency [2] | Potency [3] | Potency [4] | Potency [5] | outcome [6] | outcome [7] | outcome [8] | outcome [9] | Potency [10] | Potency [11] | Potency [12] | outcome [13] | Potency [14] | Potency [15]

FC(F)OC(Cl)C(F)(F)F (configuration not stated)
inactive: Potency [1] | Potency [16] | Potency [4] | Potency [5] | outcome [6] | outcome [7] | outcome [8] | outcome [9] | Potency [10] | Potency [11] | Potency [12] | outcome [13] | Potency [14] | Potency [15] | Potency [17] | Potency [18]

O=C(O)CNC(=O)c1ccc([N+](=O)[O-])cc1
inactive: Potency [1] | Potency [16] | Potency [2] | Potency [3] | Potency [4] | Potency [5] | outcome [6] | outcome [7] | outcome [8] | outcome [9] | Potency [10] | Potency [11] | Potency [12] | outcome [13] | Potency [14] | Potency [15]

CCCCCOC(=O)CCCCC
inactive: Potency [1] | Potency [16] | Potency [2] | Potency [3] | Potency [4] | Potency [5] | outcome [6] | outcome [7] | outcome [8] | outcome [9] | Potency [10] | Potency [11] | Potency [12] | outcome [13] | Potency [14] | Potency [15]

NS(=O)(=O)c1cc2c(cc1Cl)NC(C1CC3C=CC1C3)NS2(=O)=O (configuration not stated)
inactive: Potency [1] | Potency [16] | Potency [2] | Potency [3] | Potency [4] | Potency [5] | outcome [6] | outcome [7] | outcome [8] | outcome [9] | Potency [10] | Potency [11] | Potency [12] | outcome [13] | Potency [14] | Potency [15]

NC(CSCC(=O)O)C(=O)O (configuration not stated)
inactive: Potency [1] | Potency [2] | Potency [4] | Potency [5] | outcome [6] | outcome [7] | outcome [8] | outcome [9] | Potency [10] | Potency [11] | Potency [12] | outcome [13] | Potency [14] | Potency [15] | Potency [17] | Potency [18]

O=C1CCCC(=O)C1
inactive: Potency [1] | Potency [16] | Potency [2] | Potency [3] | Potency [4] | Potency [5] | outcome [6] | outcome [7] | outcome [8] | outcome [9] | Potency [10] | Potency [11] | Potency [12] | outcome [13] | Potency [14] | Potency [15]

O=C(CCCN1CCC(O)(c2cccc(C(F)(F)F)c2)CC1)c1ccc(F)cc1
inactive: Potency [1] | Potency [16] | Potency [5] | outcome [6] | outcome [7] | outcome [8] | outcome [9] | Potency [10] | Potency [11] | Potency [12] | outcome [13] | Potency [14] | Potency [15] | max activation [19] 1.11%
active: Potency [17] 4.47 µM | Potency [18] 12.6 µM

CCOC(=O)c1ccc(C)cc1
inactive: Potency [1] | Potency [16] | Potency [3] | Potency [4] | Potency [5] | outcome [6] | outcome [7] | outcome [8] | outcome [9] | Potency [10] | Potency [11] | Potency [12] | outcome [13] | Potency [14] | Potency [15]
